Results reported in PubChem BioAssay AID1159580 (chemical genetic matrix, 2015).
Several values for one entry are separate records, joined by “and”; a condition that tells them apart may be missing. Equal entries are not always repeated. Among all 5,500 compounds or so, about 2,000 (36%) were called active. Not shown: some 18% with an inconclusive outcome. No stated cut-off is given here; in the data, active means normalized growth mostly below about 0.91 (no sharp cut-off); inconclusive means no clear call, values can overlap the other calls; inactive means mostly above about 0.92. Some of the results follow.

Test: chemical genetic growth profiling, strain panel (AID 1159580);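 further: tested at 20 µM; growth read once vehicle control cultures reached saturation at 30 °C; 1 = growth at the plate median or of vehicle wells; lower values mean less growth of the strain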
Details: S. cerevisiae deletion strains, growth OD

Measured: normalized growth

CC(=O)Oc1cc(OC(C)=O)c2c(c1)O[C@H](c1ccc(OC(C)=O)c(OC(C)=O)c1)[C@H](OC(C)=O)C2
inactive: locus YAL013W, strain DEP1, hits give low values 1.01 | locus YAL021C, strain ccr4, hits give low values 1 | locus YAL026C, strain drs2, hits give low values 1.01 | locus YAL030W, strain snc1, hits give low values 1 | locus YBL061C, strain skt5, hits give low values 0.994 | locus YBR009C, strain hhf1, hits give low values 0.965 | locus YBR021W, strain FUR4, hits give low values 1 | locus YBR023C, strain chs3, hits give low values 0.998 | locus YBR171W, strain sec66, hits give low values 0.999 | locus YBR229C, strain ROT2, hits give low values 1.01 | locus YBR231C, strain swc5, hits give low values 1.01 | locus YBR279W, strain paf1, hits give low values 0.985 | locus YCL011C, strain gbp2, hits give low values 0.982 | locus YCL016C, strain dcc1, hits give low values 0.971 | locus YCL029C, strain bik1, hits give low values 1.02 | locus YCL061C, strain MRC1, hits give low values 0.999 | locus YCL069W, strain vba3, hits give low values 1 | locus YCR088W, strain abp1, hits give low values 1 | locus YDL005C, strain med2, hits give low values 1.01 | locus YDL035C, strain GPR1, hits give low values 1.01 | locus YDL040C, strain nat1, hits give low values 1 | locus YDL074C, strain BRE1, hits give low values 1.01 | locus YDL101C, strain DUN1, hits give low values 1.01 | locus YDL185W, strain tfp1, hits give low values 1.03 | locus YDL192W, strain arf1, hits give low values 1.02 | locus YDR001C, strain nth1, hits give low values 0.999 | locus YDR069C, strain doa4, hits give low values 1 | locus YDR101C, strain arx1, hits give low values 1.02 | locus YDR137W, strain rgp1, hits give low values 1.02 | locus YDR159W, strain sac3, hits give low values 1.02 | locus YDR162C, strain NBP2, hits give low values 1 | locus YDR195W, strain ref2 1.04 | locus YDR297W, strain sur2, hits give low values 0.996 | locus YDR318W, strain mcm21, hits give low values 1.03 | locus YDR334W, strain swr1, hits give low values 1 | locus YDR335W, strain msn5, hits give low values 1 | locus YDR388W, hits give low values 1.03 | locus YDR392W, strain spt3, hits give low values 0.964 | locus YDR502C, strain sam2, hits give low values 1.02 | locus YEL003W, strain gim4, hits give low values 1 | locus YEL037C, strain rad23, hits give low values 1 | locus YEL061C, strain CIN8 (second series), hits give low values 0.997 | locus YEL061C, strain CIN8, hits give low values 1 | locus YER015W, strain faa2, hits give low values 0.983 | locus YER016W, strain bim1, hits give low values 1 | locus YER110C, hits give low values 1.03 | locus YER111C, strain swi4, hits give low values 0.995 | locus YER155C, strain BEM2 (second series), hits give low values 1.05 | locus YER155C, strain BEM2, hits give low values 0.999 | locus YER167W, strain BCK2, hits give low values 1.02 | locus YFR010W, strain ubp6, hits give low values 0.998 | locus YGL078C, strain dbp3, hits give low values 1.02 | locus YGL086W, strain mad1, hits give low values 0.997 | locus YGL167C, strain pmr1, hits give low values 0.998 | locus YGL173C, strain kem1, hits give low values 1 | locus YGL227W, strain vid30, hits give low values 0.991 | locus YGL240W, strain doc1, hits give low values 1.04 | locus YGL248W, strain PDE1, hits give low values 1.01 | locus YGL253W, strain hxk2, hits give low values 0.984 | locus YGR078C, strain PAC10, hits give low values 1 | locus YGR135W, strain pre9, hits give low values 1.02 | locus YGR252W, strain gcn5, hits give low values 1.05 | locus YHR013C, strain ard1, hits give low values 0.999 | locus YHR027C, strain rpn1, hits give low values 0.999 | locus YHR030C, strain SLT2, hits give low values 1.01 and 0.946 | locus YHR079C, strain IRE1 (second series), hits give low values 1.03 | locus YHR079C, strain IRE1, hits give low values 0.968 | locus YHR094C, strain hxt1, hits give low values 1.02 | locus YHR129C, strain ARP1, hits give low values 1.01 | locus YHR142W, strain chs7, hits give low values 0.944 | locus YHR200W, strain rpn10, hits give low values 1.03 | locus YIL066C, strain RNR3, hits give low values 0.999 | locus YIL073C, strain SPO22, hits give low values 1.1 | locus YIL125W, strain kgd1, hits give low values 1.01 | locus YIR030C, strain dcg1, hits give low values 1.03 | locus YJL092W, strain hpr5, hits give low values 1 | locus YJL095W, strain BCK1 (second series), hits give low values 0.99 | locus YJL095W, strain BCK1, hits give low values 1 and 0.959 | locus YJL115W, strain asf1, hits give low values 1 | locus YJL129C, strain trk1, hits give low values 0.999 | locus YJL134W, strain LCB3, hits give low values 1.01 | locus YJL154C, strain vps35, hits give low values 1 | locus YJL164C, strain tpk1, hits give low values 0.984 | locus YJL166W, strain qcr8, hits give low values 1 | locus YJL168C, strain set2, hits give low values 1.03 | locus YJL187C, strain SWE1 (second series), hits give low values 1.01 | locus YJL187C, strain SWE1, hits give low values 1.01 | locus YJR043C, strain POL32, hits give low values 1.01 | locus YJR066W, strain TOR1, hits give low values 0.935 | locus YJR075W, strain HOC1, hits give low values 1.02 | locus YKL009W, strain mrt4, hits give low values 1.02 | locus YKL068W, hits give low values 1.01 | locus YKL085W, strain MDH1 (second series), hits give low values 1.01 | locus YKL085W, strain MDH1, hits give low values 1.01 | locus YKL160W, strain elf1, hits give low values 1.01 | locus YKR001C, strain vps1, hits give low values 1.02 | locus YKR026C, strain gcn3, hits give low values 0.994 | locus YKR091W, strain srl3, hits give low values 0.994 | locus YLL001W, strain dnm1, hits give low values 0.985 | locus YLL026W, hits give low values 0.999 | locus YLL041C, strain sdh2, hits give low values 1.01 | locus YLR027C, strain aat2, hits give low values 1.01 | locus YLR039C, strain RIC1, hits give low values 1.09 | locus YLR058C, strain SHM2, hits give low values 1.01 | locus YLR102C, strain apc9, hits give low values 1.02 | locus YLR113W, strain HOG1, hits give low values 0.94 | locus YLR221C, strain rsa3, hits give low values 0.964 | locus YLR258W, strain gsy2, hits give low values 0.979 | locus YLR262C, strain YPT6 (second series), hits give low values 0.997 | locus YLR262C, strain YPT6, hits give low values 1.12 | locus YLR268W, strain sec22, hits give low values 1.04 | locus YLR320W, strain mms22, hits give low values 0.984 | locus YLR330W, strain CHS5, hits give low values 1.02 | locus YLR342W, strain FKS1 (second series), hits give low values 1.01 | locus YLR342W, strain FKS1, hits give low values 1 | locus YLR357W, strain rsc2, hits give low values 1.01 | locus YLR370C, strain arc18, hits give low values 0.979 | locus YLR371W, strain rom2, hits give low values 1.03 | locus YLR384C, strain iki3, hits give low values 1 | locus YLR418C, strain cdc73, hits give low values 1.06 | locus YML016C, strain PPZ1, hits give low values 1.01 | locus YML032C, strain rad52, hits give low values 1.03 | locus YML120C, strain ndi1, hits give low values 0.981 | locus YML124C, strain tub3, hits give low values 1.02 | locus YMR058W, strain fet3, hits give low values 1.01 | locus YMR078C, strain ctf18, hits give low values 1.02 | locus YMR125W, strain sto1, hits give low values 0.995 | locus YMR129W, hits give low values 1 | locus YMR205C, strain PFK2, hits give low values 0.992 | locus YMR223W, strain ubp8, hits give low values 1.02 | locus YMR231W, strain pep5, hits give low values 1.01 | locus YMR307W, strain GAS1, hits give low values 1.01 | locus YNL067W, strain RPL9B, hits give low values 1.02 | locus YNL071W, strain lat1, hits give low values 1.01 | locus YNL183C, strain NPR1, hits give low values 0.91 | locus YNL209W, strain ssb2, hits give low values 0.996 | locus YNL233W, strain BNI4, hits give low values 1.01 | locus YNL248C, strain rpa49, hits give low values 1.03 | locus YNL250W, strain rad50, hits give low values 1.03 | locus YNL271C, strain bni1, hits give low values 1.02 | locus YNL298W, strain CLA4, hits give low values 1.03 | locus YNL307C, strain MCK1, hits give low values 1.07 | locus YNL322C, strain KRE1 (second series), hits give low values 0.997 | locus YNR049C, strain mso1, hits give low values 1 | locus YNR052C, strain pop2, hits give low values 1.03 | locus YOL012C, strain htz1 0.664 | locus YOL147C, strain pex11, hits give low values 1.02 | locus YOR001W, strain rrp6, hits give low values 1.02 | locus YOR061W, strain CKA2, hits give low values 1 | locus YOR069W, strain VPS5, hits give low values 1.01 | locus YOR070C, strain gyp1, hits give low values 0.997 | locus YOR080W, strain dia2, hits give low values 1 | locus YOR083W, strain WHI5, hits give low values 0.997 | locus YOR106W, strain vam3, hits give low values 1.01 | locus YOR136W, strain idh2, hits give low values 1.05 | locus YOR144C, strain elg1, hits give low values 1.02 | locus YOR184W, strain ser1, hits give low values 1.03 | locus YOR231W, strain MKK1, hits give low values 0.965 | locus YOR265W, strain rbl2, hits give low values 1.01 | locus YOR270C, strain vph1, hits give low values 0.943 | locus YOR290C, strain snf2, hits give low values 0.996 | locus YOR316C, strain cot1, hits give low values 1.03 | locus YPL051W, strain arl3, hits give low values 0.997 | locus YPL078C, strain atp4, hits give low values 1.01 | locus YPL106C, strain sse1, hits give low values 0.967 | locus YPL240C, strain hsp82, hits give low values 0.99 | locus YPL256C, strain CLN2, hits give low values 0.933 | locus YPR119W, strain clb2, hits give low values 1.01 | locus YPR141C, strain kar3, hits give low values 1.02 | locus YPR163C, strain tif3, hits give low values 1.05 | locus YPR167C, strain met16, hits give low values 1.04 | strain wtn01, hits give low values 1.01
